Bioassay records from PubChem BioAssay.
NR1D1 modulator – Rev-erb alpha (human) modulation; Rev-erbα–FITC-DNA binding, fluorescence polarization, 90 min; activity, % at 10 µM; actives 0.79% (n = 370,000);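 active = activity above about 14%, limit read from the data; passing the limit was not always enough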;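 note: 0% = DMSO wells with 35 nM protein and 100% = DMSO wells with 750 nM protein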
RAM inhibit – blocks the yeast RAM network | AID 868 | actives 1.8% (n = 190,000) | inhibition, % at 50 µM | S. cerevisiae dse1pr::URA3 reporter, 5-FOA growth OD615, 2 d; analog-sensitive cbk1-as2 kinase mutant strain;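 active = inhibition above a set limit, 3 SD over mean compound inhibition, cut at about 8.4% in these data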;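 note: 0% = DMSO-only wells with no growth and 100% = 10 µM 1-NA-PP1 full growth; inhibition rescues growth on 5-FOA so higher OD means more RAM inhibition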
PG9 binder – binds the HIV-1 gp120 antibody PG9; TR-FRET gp120-PG9 antibody binding; inhibition, % at 6.7 µM; actives 0.43% (n = 360,000); in the data active = inhibition above about 8.5%
PGE2 EP2 inh – EP2 receptor (human) inhibition. C6 glioma cells expressing human EP2, cAMP TR-FRET; cells stimulated with saturating PGE2. actives 0.52% (n = 260,000). inhibition, % at 25 µM. P43116;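 active = percent inhibition above 40 after rounding to a whole number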;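 note: rat C6 glioma host cells with rolipram phosphodiesterase inhibitor present; the protocol text gives 20 µM as final concentration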
Target sequence (P43116 whole entry, looked up): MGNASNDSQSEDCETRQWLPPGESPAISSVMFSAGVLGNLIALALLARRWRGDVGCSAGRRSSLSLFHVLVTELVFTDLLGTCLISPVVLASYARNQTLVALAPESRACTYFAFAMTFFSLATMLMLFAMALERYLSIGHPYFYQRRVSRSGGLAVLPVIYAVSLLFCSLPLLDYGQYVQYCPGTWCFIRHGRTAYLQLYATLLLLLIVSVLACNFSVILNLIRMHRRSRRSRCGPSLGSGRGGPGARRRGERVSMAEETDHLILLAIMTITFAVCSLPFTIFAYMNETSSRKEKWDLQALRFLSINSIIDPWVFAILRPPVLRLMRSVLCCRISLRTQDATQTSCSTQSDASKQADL
SKN-1 inh – C. elegans SKN-1 inhibition; C. elegans VP596 Pgst-4::GFP/RFP ratio, acrylamide-induced, 24 h; inhibition, % at 21.8 µM; actives 0.49% (n = 360,000); AID 624304;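 active = interference check ratio from 0.5 to 1.5 plus GFP to RFP signal ratio inhibition reaching or exceeding a fixed threshold, cut at about 30% in these data, passing the limit was not always enough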
EP2 mod – modulators of human EP2 prostaglandin E2 receptor | EP2-expressing cells, cAMP HTRF FRET, PGE2 co-stimulation | induction, % at 25 µM | actives 0.83% (n = 260,000) | AID 940;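 active = compounds whose cAMP rise, as percent of the full-agonist control response, exceeds 60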;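 note: rat C6 glioma line stably carrying human EP2 under a CMV promoter; the protocol text gives 20 µM as final concentration; 100% = response of wells given 1 µM PGE2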
Rev-erbA confirm – Rev-erb alpha (human) modulation, hit confirmation | Rev-erb alpha FITC-DNA binding, fluorescence polarization, 90 min | shares compounds with NR1D1 modulator | activation, % at 25 µM | actives 61% (n = 3,000);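 active = activation at or above a set limit, or at least 3 SD above the negative control mean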;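 note: 0% = 35 nM protein with DMSO and 100% = 750 nM protein high control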
RORg DNA counter – RORgamma DNA-binding activity, dose-response counter-screen; purified RORgamma protein-FITC-DNA binding, fluorescence polarization; actives 8% (n = 910); shares compounds with NR1D1 modulator; IC50, µM; AID 1259320;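 active = Compounds whose fitted half-maximal concentration for disrupting protein-DNA binding is below 10 micromolar; the record names Rev-erb in its text, so the target is in doubt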
* hit, by the source's call; · = no result given. Only some compounds are listed: those with a hit (about 2.9% of all), similar ones and a draw of the others.

SMILES	NR1D1 modulator	RAM inhibit	PG9 binder	PGE2 EP2 inh	SKN-1 inh	EP2 mod	Rev-erbA confirm	RORg DNA counter
COc1ccc(N2CCN(c3ccc(NC(=O)C4CCCCC4)cc3C#N)CC2)cc1	30*	4	5	11	-27	29	11	·
Cc1nn(C)c(C)c1NC(=O)CSc1nc(-c2ccccc2F)nc2c1cnn2-c1ccccc1	42*	·	-1	·	-2	·	63*	>40
O=C(CCCn1c(=S)[nH]c2cc3c(cc2c1=O)OCO3)NCCc1ccccc1Cl	27*	·	5	·	8	·	22*	·
Nc1ccc2nc3c(=O)n(C4CCCCC4)c(=O)[nH]c3nc2c1	77*	·	-5	6	-52	0	83*	>40
CCOC(=O)c1c(NC(=O)c2ccc(Cl)s2)sc(C)c1C	13	·	1	13	-9	·	·	·
COC(=O)COc1ccc2cc(-c3ccc(OC)cc3)c(=O)oc2c1	25*	·	-1	·	9	·	-4	·
N#Cc1c(-c2cccc(F)c2)cc(-c2ccccc2)nc1Br	58*	5	9.1*	14	-6	43	25*	·
CCCn1c(SC(C)C(=O)Nc2c(C)cccc2C)nnc1-c1ccccn1 (stereo not drawn)	·	·	·	15	·	38	·	·
COC(=O)c1ccc(Cn2ccc3ccc(-c4ccc5ccn(C(=O)c6ccccc6OC)c5c4)cc32)cc1	47*	·	·	·	·	·	72*	>40
COc1ccc(C(=O)N(Cc2nc3sc4c(c3c(=O)[nH]2)CCCC4)Cc2cccs2)cc1	·	·	·	8	·	-4	·	·
CSc1nc(-c2ccccc2)cc(C)c1C#N	4	7	0	5	3	23	·	·
CCOc1cc(NC(=O)c2ccco2)c(OCC)cc1NC(=O)c1ccc(Br)cc1	·	·	·	13	·	2	·	·
COc1cccc(C(=O)N=c2sc3c(C)ccc(OC)c3n2C)c1	24*	4	-1	6	-5	26	5	·
NS(=O)(=O)c1ccc(CNC(=O)c2cc(-c3ccccn3)nc3ccc(Cl)cc23)cc1	23*	6	7	12	14	-12	19*	·
CCN(CC)c1ccc(/C=C2\C(=N)N3N=C(CC(=O)N4CCOCC4)SC3=NC2=O)cc1	37*	·	-3	·	41	·	22*	·
CCCCn1c(-c2nonc2N)nc2ccccc21	2	·	1	7	25	54	·	·
O=C(Cn1nnc2ccccc21)N1C2CCC1CC(c1ccc(F)cc1)C2 (stereo not drawn)	·	·	·	·	·	-32	·	·
CN(Cc1ccccc1)C(=O)c1[nH]cnc1C(=O)NCC(=O)OCc1ccccc1	0	·	1	·	0	·	·	·
COc1ccc(C(NC(=O)C2CC2)c2nccn2C)cc1OC (stereo not drawn)	·	·	·	·	·	6	·	·
C/C(N)=C(/C#N)C(=O)CSc1nc2ccccc2c(=O)n1Cc1ccc(C)cc1	70*	0	1	13	0	-4	25*	·
CCCCN(C(=O)c1ccc(-c2ccc(Cl)cc2)o1)c1c(N)n(CC(C)C)c(=O)[nH]c1=O	18*	·	-2	·	4	·	-16	·
CCN(CC)C(=O)c1sc(NC(=O)c2ccc(F)cc2)c(C#N)c1C	·	·	·	13	·	5	·	·
O=C(c1ccc(Cn2c(=O)[nH]c3ccsc3c2=O)cc1)N1CCN(c2ccccc2)CC1	1	3	0	0	-12	-23	·	·
CC1(C)Cc2c(sc(NC(=O)COc3ccc(Cl)cc3)c2C(N)=O)C(C)(C)N1	16*	·	0	·	4	·	-1	·
O=c1n(Cn2nnc3ccccc32)ncc2cccn12	·	·	·	4	·	-22	·	·
SMILES	NR1D1 modulator	RAM inhibit	PG9 binder	PGE2 EP2 inh	SKN-1 inh	EP2 mod	Rev-erbA confirm	RORg DNA counter
O=C(COC(=O)c1ccc(O)cc1O)c1ccc2c(c1)OCO2	-3	·	-1	·	13	·	·	·
COc1cc(OC)cc(C(=O)Nc2ccc(S(=O)(=O)Nc3ccccn3)cc2)c1	25*	·	-2	22	19	-1	17	·
CCC(=O)Nc1sc(C(=O)Nc2ccccc2OC)c(C)c1C(=O)OC	42*	3	1	7	3	2	18	·
COCCn1c(=O)n(CC(=O)Nc2ccc(F)cc2)c2cccnc21	·	·	·	·	·	-36	·	·
CC(=O)c1cc2c(cc1N/C(=N/S(=O)(=O)c1ccc(Br)cc1)c1ccccc1)OCO2	97*	0	0	3	7	45	17	·
O=c1c2cnn(-c3ccccc3)c2nc(-c2cccs2)n1-c1ccc(Cl)cc1	23*	4	0	0	14	21	10	·
Cc1ccc2nc(-c3cccc(Cl)c3)c(Cc3ccsc3)n2c1	4	·	-1	·	·	·	·	·
COC(=O)COc1ccc2cc(-c3ccccc3)c(=O)oc2c1	14	·	2	·	10	·	·	·
CCOC(=O)c1sc2ccc(S(=O)(=O)N3CC(C)CC(C)C3)cc2c1N (stereo not drawn)	28*	4	-1	14	11	26	18*	·
COC(=O)C1=CNC=C(C(=O)OC)C1c1cccc(Cl)c1Cl	·	·	·	13	·	11	·	·
CCc1nnc(NC(=O)CSc2nc(-c3ccccc3)cc(-c3ccc(OC)cc3)c2C#N)s1	48*	1	-1	15	-4	24	43*	·
Cc1cc(OC(C)C(=O)NCc2ccccn2)c2c(C)c(Cc3ccccc3)c(=O)oc2c1 (stereo not drawn)	86*	·	0	·	-5	·	142*	>40
O=C(O)c1ccccc1C(=O)NCc1ccccc1	-4	-1	-3	4	4	0	·	·
CSc1nc2cc(C)nn2c(-c2ccc(C(C)(C)C)cc2)c1C#N	44*	·	-2	14	-3	34	12	·
Cc1ccccc1CN1CCc2nc(N3CCOCC3)[nH]c(=O)c2C1	·	·	·	9	·	-16	·	·
N#Cc1c(N)oc(-c2cccs2)c1-c1cccs1	24*	1	3	16	3	17	34*	·
CCOc1cc(C2C(C#N)=C(N)OC3=C2C(=O)CCC3)ccc1OCc1ccccc1C#N (stereo not drawn)	·	·	·	5	·	-46	·	·
N#Cc1ccc(Oc2ccc(-c3nc4ccccc4nc3-c3ccccc3)cc2)cc1C#N	23*	5	2	11	14	43	38*	>40
OCCSc1ncnc2c1oc1ccccc12	0	1	-5	7	-19	6	·	·
C(=Cc1c[nH]c2ccccc12)c1ccc2ccccc2n1	8	·	-2	·	72	·	·	·
CC(=O)c1csc(NC(=O)COc2ncnc3ccccc23)n1	·	·	·	6	·	-17	·	·
CCn1c(=O)cc(SCC(=O)Nc2ccc(Cl)cc2)c2ccccc21	138*	5	0	8	5	-5	90*	>40
